Source: PubChem BioAssay (Tox21)
Records with an inconclusive call do not appear. Active and inactive are the calls of the source. Unless noted, calls come from the whole dose curve; as a rule, active = well fitted curve in the direction sought with a large enough effect in the repeat runs; inconclusive = weak or mixed curves; inactive = no such curve, though single readings can be large; an effect the other way counts as inactive or inconclusive.

How the values were obtained:
[1] = target: Peroxisome proliferator-activated receptor delta (Homo sapiens) (UniProt Q03181); experiment: qHTS assay to identify small molecule agonists of the peroxisome proliferator-activated receptor delta (PPARd) signaling pathway (AID 743212; calls by dose curve)
Sequence of Peroxisome proliferator-activated receptor delta (Homo sapiens) (Q03181 whole entry, looked up): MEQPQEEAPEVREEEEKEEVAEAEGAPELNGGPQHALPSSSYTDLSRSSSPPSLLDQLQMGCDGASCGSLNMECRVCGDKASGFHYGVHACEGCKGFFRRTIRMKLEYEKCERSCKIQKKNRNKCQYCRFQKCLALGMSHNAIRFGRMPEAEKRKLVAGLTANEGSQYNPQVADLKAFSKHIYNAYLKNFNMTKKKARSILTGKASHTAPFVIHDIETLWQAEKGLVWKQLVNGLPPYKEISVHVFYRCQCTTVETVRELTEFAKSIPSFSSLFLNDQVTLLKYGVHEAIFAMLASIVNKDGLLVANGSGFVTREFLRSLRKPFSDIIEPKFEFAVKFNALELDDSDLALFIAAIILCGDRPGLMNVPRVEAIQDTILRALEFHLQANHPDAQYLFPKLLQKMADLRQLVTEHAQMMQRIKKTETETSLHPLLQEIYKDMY
Procedure, shortened: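 HEK293H PPARd-bla cells; 5 h preincubation 37 C/5% CO2; compound (DMSO) 37 C; LiveBLAzer B/G FRET substrate 2 h RT; fluorescence intensity.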

[2] = qHTS assay to identify small molecule antagonists of the peroxisome proliferator-activated receptor delta (PPARd) signaling pathway - cell viability counter screen (AID 743213); note: nearly all actives have a fitted effect of over 50% in size; note: potency is the fitted concentration of half-maximal effect
Procedure, shortened: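 In this counter screen, HEK293H cells carrying a UAS-beta-lactamase reporter are co-treated with test compounds and 300 nM L165041 (final) for 17 h at 37 C; cell viability is quantified by CellTiter-Glo luminescence.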

[3] = target: Peroxisome proliferator-activated receptor delta (Homo sapiens) (UniProt Q03181); experiment: qHTS assay to identify small molecule antagonists of the peroxisome proliferator-activated receptor delta (PPARd) signaling pathway (AID 743215; active = well fitted inhibition curve with a large enough effect in the signal ratio in the repeat runs, not every such curve was filed as active; the % refers to the signal ratio;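 note: cells stimulated with agonist L165041 at 300 nM final during compound exposure; series mostly up to about 62 µM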)
Procedure, shortened: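 Inhibition of L165041-driven (300 nM final) PPARd signaling is scored in HEK293H UAS-bla cells. Exposure lasts 17 h at 37 C; beta-lactamase activity is then read by FRET substrate fluorescence after 2 h at room temperature.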

[4] = qHTS assay to identify small molecule agonists of the farnesoid-X-receptor (FXR) signaling pathway - cell viability counter screen (AID 743218); note: nearly all actives have a fitted effect of over 45% in size
Procedure, shortened: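 Cytotoxicity counter-screen run in parallel, same wells: FXR-UAS-bla HEK 293T cells dosed 16 h at 37 C, viability read by CellTiter-Glo luminescence after 30 min at room temperature.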

[5] = qHTS assay to identify small molecule antagonists of the farnesoid-X-receptor (FXR) signaling pathway - cell viability counter screen (AID 743221; active = well fitted cell-killing curve with a large enough effect in the repeat runs, not every such curve was filed as active; note: nearly all actives have a fitted effect of over 50% in size)
Procedure, shortened: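 FXR-UAS-bla HEK 293T cells were treated with test compounds plus chenodeoxycholic acid (50 uM final) for 16 h at 37 C. Cell viability in the same wells was then read as CellTiter-Glo luminescence after 30 min at room temperature.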

[6] = target: Vitamin D3 receptor (Homo sapiens) (UniProt P11473); experiment: qHTS assay to identify small molecule agonists of the vitamin D receptor (VDR) signaling pathway (AID 743222; calls by dose curve)
Sequence of Vitamin D3 receptor (Homo sapiens) (P11473 whole entry, looked up): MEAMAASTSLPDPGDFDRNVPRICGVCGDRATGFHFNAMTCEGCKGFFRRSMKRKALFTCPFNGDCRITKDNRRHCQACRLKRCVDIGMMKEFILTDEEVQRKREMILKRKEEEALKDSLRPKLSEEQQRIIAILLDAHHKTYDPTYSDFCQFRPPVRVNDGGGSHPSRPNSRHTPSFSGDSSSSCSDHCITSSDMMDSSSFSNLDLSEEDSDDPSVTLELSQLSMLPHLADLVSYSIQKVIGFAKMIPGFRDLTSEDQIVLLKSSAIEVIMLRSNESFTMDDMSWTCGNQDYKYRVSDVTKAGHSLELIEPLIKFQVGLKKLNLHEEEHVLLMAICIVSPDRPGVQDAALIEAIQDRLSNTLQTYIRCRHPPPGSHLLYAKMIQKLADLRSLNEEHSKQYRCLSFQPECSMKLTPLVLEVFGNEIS
Procedure, shortened: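 Quantitative HTS agonist-mode screen: compounds in DMSO were pin-transferred onto VDR-bla cells and incubated 16 h at 37C, 5% CO2. Reporter activity was detected with LiveBLAzer B/G FRET substrate after 2 h at room temperature.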

[7] = qHTS assay to identify small molecule agonists of the vitamin D receptor (VDR) signaling pathway - cell viability counter screen (AID 743224); note: series mostly up to about 63 µM; nearly all actives have a fitted effect of over 50% in size
Procedure, shortened: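 Viability is measured in the same wells as the VDR-bla reporter assay: after 16 h compound treatment and 2 h substrate loading, CellTiter-Glo is added and luminescence read 30 min later.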

[8] = target: Vitamin D3 receptor (Homo sapiens) (UniProt P11473); experiment: qHTS assay to identify small molecule antagonists of the vitamin D receptor (VDR) signaling pathway (AID 743223; active = well fitted inhibition curve with a large enough effect in the signal ratio in the repeat runs, not every such curve was filed as active; the % refers to the signal ratio)
Procedure, shortened: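 VDR-bla cells were plated, incubated 4 h at 37C, then given compound and 1alpha,25-dihydroxyvitamin D3 (3 nM final). After 16 h at 37C, LiveBLAzer B/G FRET substrate was added for 2 h at room temperature and fluorescence read.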

[9] = target: Bile acid receptor (Homo sapiens) (UniProt Q96RI1); experiment: qHTS assay to identify small molecule agonists of the farnesoid-X-receptor (FXR) signaling pathway (AID 743220; active = well fitted activation curve with a large enough effect in the signal ratio in the repeat runs, not every such curve was filed as active; the % refers to the signal ratio; note: potency is the fitted concentration of half-maximal effect)
Sequence of Bile acid receptor (Homo sapiens) (Q96RI1 whole entry, looked up): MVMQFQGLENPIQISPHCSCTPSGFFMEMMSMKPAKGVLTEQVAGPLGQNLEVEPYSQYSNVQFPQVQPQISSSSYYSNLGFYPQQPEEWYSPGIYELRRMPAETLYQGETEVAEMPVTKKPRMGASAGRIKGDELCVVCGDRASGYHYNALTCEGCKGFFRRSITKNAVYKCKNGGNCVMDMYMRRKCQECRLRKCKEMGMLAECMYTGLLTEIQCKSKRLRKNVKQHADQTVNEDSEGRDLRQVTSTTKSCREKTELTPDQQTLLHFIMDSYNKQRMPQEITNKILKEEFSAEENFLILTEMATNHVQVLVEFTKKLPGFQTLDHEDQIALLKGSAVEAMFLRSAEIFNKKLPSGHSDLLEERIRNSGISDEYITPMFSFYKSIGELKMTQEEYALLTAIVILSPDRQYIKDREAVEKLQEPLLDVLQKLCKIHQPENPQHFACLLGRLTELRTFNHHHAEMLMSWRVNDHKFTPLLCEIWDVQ
Procedure, shortened: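 Beta-lactamase reporter under UAS control in GeneBLAzer FXR HEK 293T cells (5000/well) measured with LiveBLAzer FRET substrate after 2 h at room temperature. Compound exposure lasted 16 h at 37C.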

[10] = target: Bile acid receptor (Homo sapiens) (UniProt Q96RI1); experiment: qHTS assay to identify small molecule antagonists of the farnesoid-X-receptor (FXR) signaling pathway (AID 743217; active = well fitted inhibition curve with a large enough effect in the signal ratio in the repeat runs, not every such curve was filed as active; the % refers to the signal ratio)
Procedure, shortened: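 Antagonist mode against 50 uM (final) chenodeoxycholic acid stimulation in FXR-bla HEK 293T cells, 16 h at 37 °C. Inhibition detected as reduced beta-lactamase activity via LiveBLAzer B/G FRET fluorescence after 2 h at room temperature.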

Measured: Potency

COC(CC(C)CCCC(C)(C)O)OC (centres undefined)
not listed: [8] | [9] | [10]
inactive: all other assays above

CC(C)COC(=O)COc1cc(Cl)c(Cl)cc1Cl
inactive: [1] | [2] | [3] | [4] | [5] | [7]

CC(C)(C(=O)c1cccnc1)c1cccnc1
not listed: [9] | [10]
inactive: all other assays above

O=C(C(=O)c1ccco1)c1ccco1
not listed: [7] | [9] | [10]
inactive: all other assays above

CCCCCc1ccco1
not listed: [7] | [8] | [10]
inactive: all other assays above

N[C@@H](Cc1cc(I)c(O)c(I)c1)C(=O)O
not listed: [9] | [10]
inactive: all other assays above

COC(=O)C1=C(C)NC(C)=C(C(=O)OC(C)(C)CN(C)CCC(c2ccccc2)c2ccccc2)C1c1cccc([N+](=O)[O-])c1 (centres undefined)
inactive: [1] | [2] | [3] | [4] | [6] | [8]

OCC(CO)n1cnc(-c2ccc(F)cc2)c1-c1ccnc(Oc2ccccc2)n1
not listed: [7] | [9] | [10]
inactive: all other assays above

C=CC(=O)O
not listed: [9] | [10]
inactive: all other assays above

COc1ccc(CCN(C)CCCN2CCc3cc(OC)c(OC)cc3CC2=O)cc1OC
inactive: [1] | [2] | [3] | [4] | [5] | [7]

COc1ccc2nc(S(=O)Cc3ncc(C)c(OC)c3C)[nH]c2c1 (centres undefined)
not listed: [9] | [10]
inactive: all other assays above

CC1CCCC(=O)C1=O (centres undefined)
not listed: [9] | [10]
inactive: all other assays above

COc1ccc(C2C(=O)c3ccccc3C2=O)cc1
inactive: [1] | [2] | [3] | [4] | [6] | [8]

CNCc1ccc(NC(=O)c2c[nH]c3c2C(=O)CCC3)cc1
not listed: [5] | [9] | [10]
inactive: all other assays above

Cc1c[nH]c2ccccc12
inactive: [1] | [2] | [3] | [4] | [5] | [7]

CSSc1ccoc1C
inactive: [1] | [2] | [3] | [10] | [9] | [7]

COc1ccc(C(=O)NCc2ccc(OCCN(C)C)cc2)cc1OC
not listed: [8] | [9] | [10]
inactive: all other assays above

CCCCCCCCCCCCCCCCCC(=O)OCC(CC)CCCC (centres undefined)
inactive: [1] | [2] | [3] | [4] | [5] | [6]

COc1ccc(C)cc1
not listed: [8] | [9] | [10]
inactive: all other assays above

CCCC(=O)OC(=O)CCC
inactive: [1] | [2] | [3] | [4] | [5] | [7]

C[C@@H]1C[C@H]2[C@@H]3CCC4=CC(=O)C=C[C@]4(C)[C@@]3(F)[C@@H](O)C[C@]2(C)[C@@]1(O)C(=O)COP(=O)(O)O
not listed: [9] | [10]
inactive: all other assays above

Cc1cn([C@H]2C[C@H](F)[C@@H](CO)O2)c(=O)[nH]c1=O
not listed: [5] | [9] | [10]
inactive: all other assays above

CC(C)OC(=O)c1ccccc1C(=O)OC(C)C
not listed: [4] | [8]
inactive: all other assays above

O=c1[nH][nH]c(=O)c2cc([N+](=O)[O-])ccc12
not listed: [9] | [10]
inactive: all other assays above

O=C(CCS)OCC(COC(=O)CCS)(COC(=O)CCS)COC(=O)CCS
not listed: [3] | [4] | [5]
inactive: all other assays above

CCN(CC)c1ccc(C(=C2C=CC(=[N+](CC)CC)C=C2)c2ccc(S(=O)(=O)O)cc2S(=O)(=O)[O-])cc1
inactive: [1] | [3] | [5]
active: [2] 27.5 µM

O=C1OC(=O)c2c(Br)c(Br)c(Br)c(Br)c21
inactive: [1] | [2] | [3] | [4] | [6] | [7]

O=C1CC[C@@H](C(=O)O)N1
inactive: [1] | [2] | [3] | [5] | [6] | [8]

COc1ccc(-c2cc(C(F)F)nn2-c2ccc(S(N)(=O)=O)cc2)cc1F
inactive: [1] | [2] | [9] | [5] | [6] | [8]

c1ccc(CCCc2ccncc2)cc1
inactive: [1] | [2] | [4] | [5] | [7]
active: [9] 49 µM

CC(=O)OCC1=C(C(=O)O)N2C(=O)[C@@H](NC(=O)CSc3ccncc3)[C@H]2SC1
inactive: [1] | [2] | [10] | [4] | [5] | [7]

O=C1[C@@H]2[C@H]3CC[C@H](C3)[C@@H]2C(=O)N1CCCCN1CCN(c2ncccn2)CC1
inactive: [1] | [2] | [3] | [5] | [6]
